PubChem BioAssay AID1626 (SRMLSC, 2009)
About 2,000 (0.91%) of roughly 220,000 compounds were called active. Not shown: some 2% with an inconclusive outcome. The list is a sample of the results. Entries with a potency or affinity are not part of this list. A number with no mark means an inactive call. No stated cut-off is given here; in the data, inconclusive means inhibition above about 80% without an active follow-up result; inactive means below that; test concentration not stated here.

Assay: M. tuberculosis H37Rv growth inhibitors, H37Rv strain (AID 1626);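 further: bacteria incubated seven days before Alamar blue readout; 0% = bacteria only wells and 100% = bacteria with antibiotic wells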
Conditions: active compounds read high, concentration not given here
`Cc1ccccc1C(=O)NC1CCN(CC(=O)NCc2cccs2)CC1` gave an inhibition of 2.61%. With `COc1ccc(/C=C/C(=O)c2sc(-c3ccccc3)nc2C)cc1` the inhibition was 6.03%. Work on `Cc1ccc(N/C=C/C(=O)c2sc(-c3ccccc3)nc2C)cc1` yielded an inhibition of 3.94%. Work on `COc1cc(S(=O)(=O)N2CCCCC2)ccc1NC(=O)Cc1ccccc1` yielded an inhibition of -1.81%. `Cc1ccc(CNC(=O)COC(=O)c2cnc(C)cn2)cc1` gave an inhibition of 0.26%. `COC1=C(Nc2ccccc2)C(=O)c2ccccc2C1=O` showed an inhibition of 13.5%. For `COC1=C(Nc2ccc(OC)cc2)C(=O)c2ccccc2C1=O`, the inhibition was 8.34%. Compound `COc1cccc(-c2nc(-c3ccc(C(=O)O)cc3)no2)c1` has an inhibition of -12.7%. `O=[N+]([O-])c1cc(CN2CCCC2)c2cccnc2c1O` showed an inhibition of -5.59%. In the case of `O=[N+]([O-])c1cc(CN2CCN(c3ccccc3)CC2)c(O)c2ncccc12`, the inhibition was 77.9%. For `COc1ccc(NC(=O)C2C3CCC(C3)C2C(=O)O)cc1OC` (configuration not stated), the inhibition was 6.44%. `COCCC(=O)Nc1ccc2c(c1)CN(C(=O)CCSC)CC2` showed an inhibition of 3.42%. With `CCn1c(CNc2ccccc2Cl)nnc1SCC(=O)NCc1ccccc1` the inhibition was -4.41%. `CCn1c(CNc2ccc(OC)cc2)nnc1SCC(=O)Nc1ccc(F)cc1` showed an inhibition of -10.9%. With `CCn1c(CNc2ccc(F)cc2)nnc1SCC(=O)Nc1ccc(OC)cc1` the inhibition was 2.51%. Compound `CCn1c(CNc2ccccc2Cl)nnc1SCCN1CCCCC1` has an inhibition of -2.66%. `Cc1ccc(NC(=O)CSc2nnc(Cc3ccccc3)o2)cc1` showed an inhibition of 22.6%. `O=C(CSc1nnc(Cc2ccccc2)o1)Nc1ccccc1` gave an inhibition of -4.88%. With `COCCN(C(=O)c1ccco1)C(C(=O)NC1CCCC1)c1cccs1` (configuration not stated) the inhibition was 0.07%. `CC(OC(=O)c1snc(C(=O)NC2CCCCC2)c1N)C(=O)NC(C)(C)C` (configuration not stated) gave an inhibition of 39%. For `CCOC(=O)c1snc(C(=O)NC2CCCCC2)c1N`, the inhibition was 5.5%. In the case of `CC(OC(=O)c1snc(C(=O)NC2CCCCC2)c1N)C(=O)NC1CCCCC1` (configuration not stated), the inhibition was 2.49%. In the case of `CCOC(=O)c1sc(C)c(C(=O)NC2CCCCC2)c1N`, the inhibition was 4.33%. Compound `COc1ccc(NC(=S)Nc2ccccc2F)c(OC)c1` has an inhibition of -4.54%. With `COC(=O)c1ccccc1NC(=O)C1CCCN(S(=O)(=O)c2ccc(OC)cc2)C1` (configuration not stated) the inhibition was 5.41%. `O=C(/C=C/c1ccccc1Cl)NCc1cccs1` showed an inhibition of 2.96%. In the case of `O=C1CC(SCc2nc3ccccc3[nH]2)C(=O)N1c1ccc(F)c(Cl)c1` (configuration not stated), the inhibition was -2.51%. Work on `Cc1cccn2c(=O)c3cc(C(=O)NC(C)c4ccccc4)c(=N)n(CCCn4ccnc4)c3nc12` (configuration not stated) yielded an inhibition of 48.6%. In the case of `CC1(C)C2CCC1(C)C(Nc1ccccc1)C2` (configuration not stated), the inhibition was 3.82%. `C=CC(=O)NC1CC2CCC1(C)C2(C)C` (configuration not stated) showed an inhibition of 6.5%. With `Cc1onc(-c2c(F)cccc2Cl)c1C(=O)N1CCN(c2ncccn2)CC1` the inhibition was 3.2%. `COc1cc(CNn2c(C)n[nH]c2=S)cc(Br)c1OCc1ccc(F)cc1` gave an inhibition of 6.01%. `CCOc1ccc(N=C(/C(C(=O)C(=O)N2CCOCC2)=C(/O)c2ccccc2)c2ccccc2)cc1` gave an inhibition of 70.8%. For `CCOc1ccc(OCc2ccc(C(=O)N3CCOCC3)cc2)cc1`, the inhibition was -3.72%. `Nc1ccc(C(=O)c2cccs2)cn1` showed an inhibition of -5.69%. In the case of `O=C(c1ccccc1)c1cccs1`, the inhibition was 0.41%. For `COc1ccc(-c2csc(NC(CO)c3nc4ccccc4n3CCCO)n2)cc1` (configuration not stated), the inhibition was 1.28%. With `O=C(Nc1ccccn1)c1cc2ccccc2o1` the inhibition was 9.27%. `Cc1cc(-c2csc(NC(=O)c3cc4ccccc4o3)n2)c(C)n1C` showed an inhibition of -8.86%. With `Cc1ccc(C(=O)Nc2nc(-c3cccnc3)cs2)o1` the inhibition was 7.51%. Work on `Cc1ccc(-c2csc(NC(=O)c3ccc(C)o3)n2)cc1` yielded an inhibition of 10.4%. With `CCCCn1nnnc1SCC(=O)N1CCOCC1` the inhibition was -13.6%. For `Cc1[nH]nc2c1C(c1cccs1)C(C#N)=C(N)O2` (configuration not stated), the inhibition was 8.65%. Compound `CC(O)[C@H]1CNC(=O)C(=O)N1CCC12CC3CC(CC(C3)C1)C2` (some centres not stated) has an inhibition of -0.53%. In the case of `COc1ccc(OC)c(S(=O)(=O)Nc2ccc3oc4c(c3c2)C(=O)CCC4)c1`, the inhibition was -4.7%. `CC(=O)Oc1ccc2oc(C)c(C(=O)N3CCOCC3)c2c1` gave an inhibition of -12.9%. In the case of `COc1ccc(-n2c(O)c(C(C)=NCc3ccc4c(c3)OCO4)c(=O)[nH]c2=O)cc1`, the inhibition was 0.11%. For `CC(C)N(C(=O)CC1ON(C)C(=O)N1c1ccc(Cl)cc1)C(C)C` (configuration not stated), the inhibition was -4.4%. `CCOC(=O)C1=C(c2ccccc2)N=c2s/c(=C\c3cc(OC)c(OC)c(OC)c3)c(=O)n2C1c1cccs1` (configuration not stated) showed an inhibition of -2.92%. Work on `CCOC(=O)C1=C(C)N=c2s/c(=C/c3ccccc3)c(=O)n2C1c1ccc(OC)c(OC)c1` (configuration not stated) yielded an inhibition of 1%. Work on `S=C(NCCc1ccccc1)Nc1ccccc1N1CCOCC1` yielded an inhibition of 0.99%. For `COc1ccc([N+](=O)[O-])cc1NC(=O)C(C)OC(=O)c1cccnc1Cl` (configuration not stated), the inhibition was -2.19%. With `CC1=C(C(=O)Nc2ccccn2)C(c2ccc(Cl)cc2)NC(=S)N1` (configuration not stated) the inhibition was -5.44%. For `CCOC(=O)c1cnc(Nc2nc3ccccc3o2)nc1CSC(=S)N(CC)CC`, the inhibition was -2.38%. For `CCOC(=O)c1cnc(Nc2nc3ccccc3o2)nc1CSc1ncccn1`, the inhibition was 0.18%. Compound `O=C1c2cc(O)cc(O)c2C(=O)c2c1cc(O)c([C@@H](CO)CCO)c2O` has an inhibition of -0.07%. With `Cc1cc(NC(=O)CCCC(=O)N(c2ccccc2)C(C(=O)NC2CCCCC2)c2cccs2)no1` (configuration not stated) the inhibition was -3.8%. Compound `Cc1ccc([N+](=O)[O-])cc1N(CC(=O)NC1CCCC1)S(C)(=O)=O` has an inhibition of 1.23%. `Cc1c(/C=N\NC(=O)C2COc3ccccc3O2)c2ccccc2n1C` (configuration not stated) showed an inhibition of 10.6%. In the case of `C#CCNC(=O)C1=C[C@@H](C2CC2)[C@H](CCCO)[C@@H](OCC)O1`, the inhibition was -9.56%. Compound `CCC(=O)Nc1nnc(-c2ccc(Cl)s2)o1` has an inhibition of 13.6%. `O=C(Nc1nnc(-c2ccco2)o1)C1CCCCC1` showed an inhibition of 3.01%. For `CC(=O)Nc1nnc(-c2ccc(Cl)s2)o1`, the inhibition was 2.92%. `O=C(Nc1nnc(-c2ccncc2)o1)C1CCCCC1` showed an inhibition of 0.18%. Compound `Cc1cc(C(=O)COc2ccc(Cl)cc2Br)c(C)n1C` has an inhibition of -4.24%. Work on `CCN(CC)C(=O)C1CCCN(c2ccc([N+](=O)[O-])cc2/C=N/NC(=O)c2ccccc2)C1` (configuration not stated) yielded an inhibition of 9.19%. Compound `Cc1ccc(CNC(=O)CCc2nc(-c3cccs3)no2)cc1` has an inhibition of 6.02%. For `CCN(CC)S(=O)(=O)c1ccc(NS(=O)(=O)CC23CCC(CC2=O)C3(C)C)cc1` (configuration not stated), the inhibition was -3.32%. Work on `C=CCNC(=O)c1ccc(-n2cccc2)cc1` yielded an inhibition of 8.71%. Compound `O=C(Nc1ccc(F)cc1)N1CCC(c2nc3c(nnn3Cc3cccc(Cl)c3)c(=O)[nH]2)CC1` has an inhibition of 64.2%. Work on `N#Cc1ccc(NC(=O)N2CCC(c3nc4c(nnn4Cc4cccc(Cl)c4)c(=O)[nH]3)CC2)cc1` yielded an inhibition of 69%. Compound `N/C(=N\OC(=O)CCc1ccccc1)c1ccccc1Cl` has an inhibition of 14.4%. With `COc1cc(CNC(C)(C)CO)cc(Br)c1OCc1ccc(Cl)cc1` the inhibition was 9.24%. In the case of `COc1cc(CNC(C)(C)CO)cc(Br)c1OCc1ccc(Cl)cc1Cl`, the inhibition was 62.5%. For `COC(=O)CCC(=O)OC1(C)C(=O)C2=CN(Cc3ccco3)C(c3ccc(OC)cc3)=CC2=C(Br)C1=O` (configuration not stated), the inhibition was 1.66%. `CCC(=O)Nc1cccc(C(=O)Nc2nccs2)c1` gave an inhibition of 2.64%. In the case of `O=C(COC(=O)c1ccccn1)Nc1nccs1`, the inhibition was -5.49%. For `O=C(Nc1nccs1)c1cnccn1`, the inhibition was -1.5%. `Cc1cnc(NC(=O)c2sc3ccccc3c2Cl)s1` gave an inhibition of 3.19%. In the case of `O=C(Nc1ccncc1)c1sc2ccccc2c1Cl`, the inhibition was 2.92%. With `CCCc1cc(C(=O)Nc2nnc(C)s2)cs1` the inhibition was 1.88%. For `Cc1onc(-c2c(F)cccc2Cl)c1C(=O)Nc1nccs1`, the inhibition was 6.17%. `COC(=O)c1nc(N)sc1-c1ccc(OC)cc1` gave an inhibition of -1.47%. For `CCCS(=O)(=O)N1CCN(Cc2ccc([N+](=O)[O-])cc2)CC1`, the inhibition was 5.19%. In the case of `COc1ccc(CNC(=O)COC(=O)c2ccc(Br)cc2)cc1`, the inhibition was 5.06%. In the case of `CN(C)NC(=O)C(NC(=O)c1ccccc1)C12CC3CC(CC(C3)C1)C2` (configuration not stated), the inhibition was -4.07%. With `CCn1c(=O)c(C(=O)CN2CCCc3ccccc32)c(N)n(Cc2ccccc2)c1=O` the inhibition was -5.75%. Compound `COc1ccc(-c2nnc3n2C(C)(C)Cc2cc(OC)c(OC)cc2-3)cc1` has an inhibition of 3.77%. `COc1ccc(NS(=O)(=O)c2ccc(O)c(C(=O)OCC(=O)NC(C)C3CC4CCC3C4)c2)cc1` (configuration not stated) showed an inhibition of -0.76%. Work on `COC(=O)[C@@H](NC(=O)Nc1ccc(OC)cc1)C(C)C` yielded an inhibition of 2.16%. For `CCc1ccc(NC(=O)c2ccccc2Br)cc1`, the inhibition was 6.96%. Compound `CC(SC1CCCC1)C(=O)NC(C)(C#N)C(C)C` (configuration not stated) has an inhibition of -2.88%. `CC(C)(C)NC(=O)C1CCC(CNc2c(N3CCCCC3)c(=O)c2=O)CC1` (configuration not stated) showed an inhibition of -2.67%. `COc1ccc(NC(=O)CN2CCN(C3c4ccccc4-c4ccccc43)CC2)c(OC)c1` gave an inhibition of 28.6%. With `COc1ccc(NC(=O)CN2CCN(C3c4ccccc4-c4ccccc43)CC2)cc1` the inhibition was 18.1%. With `CCOc1ccc(NC(=O)CN2CCN(CC(=O)Nc3ccc(F)cc3)CC2)cc1` the inhibition was 9.61%. With `CCOc1ccc(NC(=O)CN2CCN(CC(=O)Nc3ccc(F)c(F)c3)CC2)cc1` the inhibition was 10.7%.
